# Laboratory results: PubChem BioAssay AID489012 (National Center for Advancing Translational Sciences (NCATS), 2010)
# Results filed as inconclusive are left out. A call without a number means that no potency is given here. Activity calls are given as the source filed them. The call rests on the fitted dose curve; in most records, active means well fitted activation curve with a large enough effect; inconclusive means small, poorly fitted or top-dose-only effect; inactive means no such curve, though single readings can be large or run the other way.
# Target: Relaxin receptor 1 (Homo sapiens) (UniProt Q9HBX9)
# Experiment: qHTS Assay for Agonists of the Relaxin Receptor RXFP1: RXFP1 Hit Validation; further: nearly all actives have a fitted effect of over 65% in size;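 on activation: cAMP rise lowers the TR-FRET signal in lysed cells with PDE4 inhibitor present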
# Conditions: HEK293T-RXFP1 cAMP TR-FRET, 30 min; series mostly up to 115 µM
# Potency means the concentration at half of the fitted maximal effect.
# Sequence of Relaxin receptor 1 (Homo sapiens) (Q9HBX9 whole entry, looked up): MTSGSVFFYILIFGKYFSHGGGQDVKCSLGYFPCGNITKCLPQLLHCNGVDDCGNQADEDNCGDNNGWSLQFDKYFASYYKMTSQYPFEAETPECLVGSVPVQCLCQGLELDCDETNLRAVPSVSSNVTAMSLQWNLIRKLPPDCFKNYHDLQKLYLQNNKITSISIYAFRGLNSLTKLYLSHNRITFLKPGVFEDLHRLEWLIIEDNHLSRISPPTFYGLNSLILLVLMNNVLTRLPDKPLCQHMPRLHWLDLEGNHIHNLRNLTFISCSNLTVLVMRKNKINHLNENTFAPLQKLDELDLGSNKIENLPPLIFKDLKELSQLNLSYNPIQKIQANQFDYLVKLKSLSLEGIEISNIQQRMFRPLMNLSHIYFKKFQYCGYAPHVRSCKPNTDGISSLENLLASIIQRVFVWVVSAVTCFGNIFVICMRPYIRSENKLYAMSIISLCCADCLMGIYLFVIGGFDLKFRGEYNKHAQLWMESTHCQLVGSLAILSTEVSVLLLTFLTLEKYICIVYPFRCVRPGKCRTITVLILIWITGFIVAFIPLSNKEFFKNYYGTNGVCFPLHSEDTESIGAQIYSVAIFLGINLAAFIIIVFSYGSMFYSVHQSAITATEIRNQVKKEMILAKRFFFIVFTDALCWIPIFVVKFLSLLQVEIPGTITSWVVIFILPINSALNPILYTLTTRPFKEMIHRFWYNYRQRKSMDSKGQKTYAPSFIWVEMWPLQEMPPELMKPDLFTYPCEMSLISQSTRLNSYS
row,SMILES,Potency
1,COC(=O)[C@@H]1C[C@@]2(O)[C@H](O)[C@H](O)[C@H](O)C[C@H]2N1Cc1cc(F)ccc1F,inactive
2,O=C(Nc1ccccc1C(=O)NCc1ccc(Cl)cc1)c1ccco1,inactive
3,CCc1cc2c(=O)nc3n(c2s1)Cc1ccccc1/C3=C(/O)c1cccc([N+](=O)[O-])c1,5.3 µM (active)
4,Cc1cc(C)c(NC(=O)CS(=O)CC(=O)Nc2ccc(F)cc2F)c(C)c1 (stereo unspecified),inactive
5,O=C(Nc1ccccc1C(=O)NCCc1ccccc1)c1ccco1,inactive
6,CN(C)c1ccc(C(=S)N2CCN(S(=O)(=O)c3ccccc3)CC2)cc1,inactive
7,COC(=O)c1c(NC(=O)c2cccc(N3C(=O)CCC3=O)c2)sc2c1CCN(C(C)=O)C2,inactive
8,Cc1c(C(=O)NNc2cc(=O)n(C)c(=O)n2C)cccc1[N+](=O)[O-],inactive
9,O=C(Nc1ccccc1C(=O)NC1CCCCC1)c1ccco1,inactive
10,COc1ccc(NC(=O)CSc2nc(-c3ccc(C)cc3)cc(C(F)(F)F)c2C#N)cc1,inactive
11,Cc1cccc(N2C(=O)C(O)=C(C(=O)c3cccs3)C2c2ccc(C(C)C)cc2)n1 (stereo unspecified),inactive
12,Cc1cc(NC(=O)CSc2ncnc3c2cnn3-c2cccc(Cl)c2)no1,inactive
13,O=C(Nc1cccc(C(F)(F)F)c1)c1ccccc1NC(=O)C1CCCCC1,11.9 µM (active)
14,CC1C/C(=N\NC(N)=S)c2cc(Cl)ccc2S1 (stereo unspecified),inactive
15,O=C(Cn1cnc2c(nnn2-c2ccc(F)cc2)c1=O)NCC1CCCO1 (stereo unspecified),8.7 µM (active)
16,CCOP1(=O)OCC2OC(n3cnc4c(N)ncnc43)C(O)C2O1 (stereo unspecified),6.91 µM (active)
17,CC(C(=O)Nc1cccnc1)n1cc([N+](=O)[O-])cn1 (stereo unspecified),inactive
18,COC(=O)Cn1cnc2c(C#N)c3n(c2c1=O)CCCC3,24.5 µM (active)

row,SMILES,Potency
1,COc1ccc(Nc2ncc(C#N)c(N)n2)c(OC)c1,inactive
2,Nc1nnc(CC(=O)N/N=C/c2ccc(-c3ccc(Cl)cc3Cl)o2)s1,inactive
3,N#CCCSc1ncnc2c1oc1ccccc12,19.4 µM (active)
4,O=C(O)c1ccc(N2C(=O)c3cccc4c(C(=O)O)ccc(c34)C2=O)cc1,inactive
5,Cc1cccn2c(=O)c(/C=C3\SC(=S)NC3=O)c(NCCCN3CCOCC3)nc12,7.74 µM (active)
6,O=C(Nc1ccccc1C(=O)NCCN1CCOCC1)c1ccco1,inactive
7,Cc1cccn2c(=O)c3cc(C(=O)NCCN4CCOCC4)c(=N)n(CCCN4CCOCC4)c3nc12,inactive
8,Cc1cccc2cc(C#N)c(SCC(=O)NCc3cccs3)nc12,17.3 µM (active)
9,O=C(Nc1ccccc1C(=O)NCc1ccco1)c1ccco1,inactive
10,O=C(O)c1ccc(CN2C(=O)c3ccc(C(=O)O)cc3C2=O)cc1,inactive
11,O=C(CCc1nnc2ccc(NCCCN3CCCC3=O)nn12)NCc1ccccc1Cl,inactive
12,COc1ccc(CCn2c(=N)c(C(=O)NCC3CCCO3)cc3c(=O)n4cccc(C)c4nc32)cc1 (stereo unspecified),inactive
13,CN(C)c1ccc(NC(=O)C2C3C=CC(C3)C2C(=O)O)cc1 (stereo unspecified),inactive
14,CCN(CC)c1ccc(S(=O)(=O)N2CCOCC2)cc1NC(=O)CSc1nncn1C,12.3 µM (active)
15,Cc1cc2c(SCC(=O)NCC3CCCO3)ncnc2s1 (stereo unspecified),inactive
16,O=C(Nc1ccccc1C(=O)Nc1ccccc1C(=O)NCc1ccco1)c1ccco1,21.9 µM (active)
17,COc1ccc(Cl)cc1-c1n[nH]c(=S)o1,6.15 µM (active)
18,Cc1cc(C(=O)COC(=O)Cn2cnc3c2c(=O)n(C)c(=O)n3C)c(C)n1C,30.9 µM (active)
